6 molecules from PubChem BioAssay (NCATS) can be followed below.

For one test, the system named is CRL-7250. Kind of test: Cytotoxic Profiling of Annotated Libraries Using Quantitative High-Throughput Screening (AID 1296008). Further: nearly all actives have a fitted effect of over 60% in size. The following applies: Five cell lines viability, CellTiter-Glo ATP luminescence, 48-72 h; max response: active compounds read low. The essentials:
(§1)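 Cells exposed to compounds for 48 or 72 hr at 37 degrees Celsius. Viability read as ATP-coupled luminescence with CellTiter-Glo after 10 min at room temperature.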

For the next test, the system named is HEK293. The test is described as above. The following applies: Five cell lines viability, CellTiter-Glo ATP luminescence, 48-72 h; max response: active compounds read low. The gist of the method: as §1
In general terms: ATP-based viability assays read luminescence as a measure of living cells.

The test system of test [1] is HaCat. The test is described as above. The following applies: Five cell lines viability, CellTiter-Glo ATP luminescence, 48-72 h; max response: active compounds read low. The gist of the method: as §1
The test system of the next test is KB-3-1. The test is described as above. The following applies: Five cell lines viability, CellTiter-Glo ATP luminescence, 48-72 h; max response: active compounds read low. The essentials: as §1
Test [2] has as its system NIH3T3. The test is described as above. The following applies: Five cell lines viability, CellTiter-Glo ATP luminescence, 48-72 h; max response: active compounds read low. The gist of the method:
as §1

Test [3] concerns HACAT. As to the kind of experiment: qHTS assay to identify novel small-molecules to repurpose for Merkel cell carcinoma treatment (AID 1296009). Further: nearly all actives have a fitted effect of over 60% in size. Further: potency means the concentration at half of the fitted maximal effect. The following applies: MCC and control cell lines, CellTiter-Glo viability, 72 h; at 44.8 µM (top of the series) unless noted. The essentials: (§2)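 Dose-response viability screen; 72 hr exposure at 37 degree celsius; CellTiter-Glo added, 10 min room temperature, luminescence read; RLUs scaled between no-cell and DMSO wells.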
In general terms: Quantitative high-throughput screening tests each substance at several concentrations.

Another test has as its system HEK293T. The test is described as above. The following applies: MCC and control cell lines, CellTiter-Glo viability, 72 h; at 44.8 µM (top of the series). The essentials: as §2
Another test relates to MCC-13. Described as above. The following applies: MCC and control cell lines, CellTiter-Glo viability, 72 h; series mostly up to 46 µM. The essentials:
as §2

A further test concerns MCC-26. The test is described as above. The following applies: MCC and control cell lines, CellTiter-Glo viability, 72 h; series mostly up to 46 µM. The essentials:
as §2

The subject of another test is MKL-1. Described as above. The following applies: MCC and control cell lines, CellTiter-Glo viability, 72 h; series mostly up to 46 µM. The gist of the method:
as §2

The next test deals with MKL-2. The test is described as above. The following applies: MCC and control cell lines, CellTiter-Glo viability, 72 h; series mostly up to 46 µM. The gist of the method: as §2
Test [4] deals with NIH3T3. The test is described as above. The following applies: MCC and control cell lines, CellTiter-Glo viability, 72 h; at 44.8 µM (top of the series) unless noted. The essentials:
as §2

For a further test, the system named is UISO. Described as above. The following applies: MCC and control cell lines, CellTiter-Glo viability, 72 h; series mostly up to 46 µM. The essentials:
as §2

The next test deals with WaGa. The description is as above. The following applies: MCC and control cell lines, CellTiter-Glo viability, 72 h; series mostly up to 46 µM. The gist of the method:
as §2

The next test concerns C33A. Kind of test: Primary qHTS to identify gynecologic anti-cancer compounds using libraries of approved drugs and bioactive compounds (AID 1345084). Further: nearly all actives have a fitted effect of over 55% in size. The following applies: Gynecologic cancer cell panel viability, ATPlite luminescence, 48 h; series mostly up to 57.5 µM. The essentials: (§3)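 Luminescence from the ATPlite ATP-monitoring reagent indicates viable cell number; lower signal means cytotoxicity. Cells received compound 16 h after seeding and were exposed for 48 h across five concentrations.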

A further test relates to CASKI. Described as above. The following applies: Gynecologic cancer cell panel viability, ATPlite luminescence, 48 h; series mostly up to 57.5 µM. The gist of the method: as §3
A further test concerns Es-2. The test is described as above. The following applies: Gynecologic cancer cell panel viability, ATPlite luminescence, 48 h; series mostly up to 57.5 µM. The essentials:
as §3

The test system of the next test is HeLa. The test is described as above. The following applies: Gynecologic cancer cell panel viability, ATPlite luminescence, 48 h; series mostly up to 57.5 µM. The gist of the method:
as §3

The test system of a further test is CAOV3. Described as above. The following applies: Gynecologic cancer cell panel viability, ATPlite luminescence, 48 h; series mostly up to 57.5 µM. The gist of the method:
as §3

Values joined by “and” are separate entries in the source; they are usually repeats but may differ in a detail not shown here. Identical values can stand only once. Records with an inconclusive call do not appear. Unmarked numbers belong to inactive results. Active and inactive are the calls of the source. The call rests on the fitted dose curve; in most records, active means well fitted curve in the direction sought with a large enough effect; inconclusive means small, poorly fitted or top-dose-only effect, or another doubt; inactive means no such curve, though single readings can be large; an effect the other way counts as inactive or inconclusive.
On the % scale 0 is the no-effect control and ±100 the full control effect.

For the molecule `O=C(O)c1nn(Cc2ccc(Cl)cc2Cl)c2ccccc12`, the max response in the test on CRL-7250 was -5.04% and -7.58%; in the test on HEK293, -10.4%; with HaCat [1], -0.99%; in the test with KB-3-1 it was 4.9% and -9.13%; in the test with NIH3T3 [2], -6.41%. Besides, the molecule was called inactive with HEK293, in the test with HaCat [1], in the test with NIH3T3 [2], with HACAT [3], in the test on HEK293T and in the test on NIH3T3 [4]. Besides, the Potency entry in the test with MCC-13, in the test with MCC-26, with MKL-1, in the test with MKL-2, in the test on UISO and in the test on WaGa was “inactive” in each case. Further, the Potency entry in the test on C33A, in the test on CASKI, in the test with Es-2 and with HeLa was “inactive” in each case.
In the case of `Cc1ccc(N=CN(C)C=Nc2ccc(C)cc2C)c(C)c1`, the max response with CRL-7250 was -6.67%; with HaCat [1], -15.3%; with KB-3-1 it was 1.07%. Besides, the molecule was classed as inactive in the test on HEK293, in the test on NIH3T3 [2], in the test on HEK293T and in the test on NIH3T3 [4]. Besides, the Potency result with MCC-13, with MCC-26, in the test with MKL-1, in the test on MKL-2, in the test on UISO and in the test on WaGa was “inactive” in each case. Further, the Potency result in the test with C33A, with CAOV3, with CASKI, in the test with Es-2 and in the test with HeLa was “inactive” throughout.
For `CNC(=O)NC(O)C(Cl)(Cl)Cl` (stereo not given), the max response with CRL-7250 is 2.85%; in the test with HEK293 it was 2.62%; with KB-3-1, 2.2%; with NIH3T3 [2], -0.697%. Also, the molecule was called inactive with HaCat [1] and with HACAT [3]. Besides, the Potency entry with MCC-13, in the test on MCC-26, in the test with MKL-1, in the test with MKL-2, with UISO and with WaGa was “inactive” throughout. The Potency result with C33A, in the test on CAOV3, with CASKI, in the test on Es-2 and in the test with HeLa was “inactive” in each case.
Take `CC(C)[N+](C)(CCC(C(N)=O)(c1ccccc1)c1ccccc1)C(C)C`: the figures for the max response with CRL-7250, with HEK293 and in the test on KB-3-1 were 3.89%, -1% and 11.9%, respectively. Moreover, the molecule was called inactive with HaCat [1], in the test with NIH3T3 [2], in the test on HACAT [3] and in the test on NIH3T3 [4]. The Potency result in the test with MCC-13, in the test with MCC-26, in the test with UISO, with CASKI, in the test on Es-2 and in the test with HeLa was “inactive” throughout. Besides, in the test with WaGa, the Potency is 23.7 µM (active).
For `COc1ccc(OC)c(CC(C)N)c1` (stereo not given), the max response in the test on CRL-7250 is -3.68%; in the test on HEK293 it was -0.178%; with KB-3-1, -0.889%; with NIH3T3 [2], -6.71%. For the same molecule, the molecule was called inactive in the test with HaCat [1]. Further, the outcome in the test with HACAT [3] was “inactive [at 92 µM]”. For the same molecule, the Potency result in the test on MCC-13, in the test with MCC-26, with MKL-1, in the test on MKL-2, in the test on UISO and with WaGa was “inactive” each time. The Potency result in the test on C33A, in the test with CAOV3, with CASKI, in the test with Es-2 and with HeLa was “inactive” each time.
Turning to `OC(O)C(Cl)(Cl)Cl`, the values for the max response with CRL-7250, in the test on HEK293 and in the test on KB-3-1 were -3.66%, -2.43% and 1.25%, respectively. The result in the test on HaCat [1], in the test on NIH3T3 [2], with HACAT [3] and with NIH3T3 [4] was inactive. In addition, the Potency entry in the test on MCC-13, in the test on MCC-26, in the test with MKL-1, in the test with MKL-2, in the test with UISO and in the test with WaGa was “inactive” throughout. The Potency entry with C33A, in the test on CAOV3, in the test with CASKI, with Es-2 and with HeLa was “inactive” in each case.
